# DT40 TDP1 no CPT: qHTS for Inhibitors of human tyrosyl-DNA phosphodiesterase 1 (TDP1): qHTS in cells in absence of CPT | DT40 Tdp1-/- hTDP1 cells, no CPT, ATP luminescence, 48 h | Potency, µM (doses to about 46.2 µM), actives largely listed as inhibitors | hit rate 15% among 420,000 | AID 686978, 2013; note: nearly all actives have a fitted effect of over 55% in size
#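 Luminescent ATP content (CellTiter-Glo) served as the growth readout. Knockout chicken DT40 cells expressing human TDP1 were exposed to compounds without camptothecin for a minimum 48 hr at 37 °C.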
# TDP1 cell CPT: DT40-hTDP1 cell growth loss with CPT | chicken DT40 Tdp1-/-;hTDP1 cells + 20 nM CPT, ATP luminescence, 48 h | Potency, µM (highest dose often 46.2 µM), actives largely listed as inhibitors | hit rate 12% among 420,000; note: nearly all actives have a fitted effect of over 55% in size
#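 Chicken DT40 Tdp1-/- cells stably complemented with human TDP1 were seeded at 400 cells/well in medium containing 20 nM camptothecin, exposed to pin-transferred compounds, and grown at 37 °C for at least 48 hr. Viability was read as ATP luminescence.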
# GCN5L2 inh: GCN5L2 (KAT2A) acetyltransferase inhibition; Q92830; hit rate 0.21% among 390,000; GCN5L2 HAT assay, ThioGlo1 CoA-SH fluorescence; Potency, µM (doses to about 58.9 µM), hits mostly inhibitors; AID 504327
#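 ThioGlo1-coupled HAT assay: 20nM GCN5L2, 70uM acetyl-CoA, 75uM H3(1-25) peptide, pH 7.5. Fluorescence read at 340/540nm at start and after 20 min at room temperature.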
# TDP1 block: blocks human tyrosyl-DNA phosphodiesterase 1; AID 485290; hit rate 0.28% among 350,000; recombinant TDP1, AlphaScreen DNA substrate cleavage; Potency, µM (series often up to 130 µM), hits mostly inhibitors; note: nearly all actives have a fitted effect of over 40% in size
#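 E. coli-derived human Tdp1, 1 nM final. Cpd preinc 15 min RT; substrate 15 nM final, 5 min RT; AS bead mix 10 ug/ml final, 10 min RT. Signal loss = tyrosine-FITC cleavage. No-enzyme wells = max signal.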
# PLK1 PBD block: PLK1 (human) polo-box domain binding inhibition; P53350; Plk1 PBD binding of FITC phosphopeptide, fluorescence polarization; Potency, µM, actives largely listed as inhibitors; hit rate 2.8% among 360,000; AID 720504; note: series mostly up to about 57 µM; nearly all actives have a fitted effect of over 65% in size
# Target sequence (P53350 whole entry, looked up, the tested form may be a part): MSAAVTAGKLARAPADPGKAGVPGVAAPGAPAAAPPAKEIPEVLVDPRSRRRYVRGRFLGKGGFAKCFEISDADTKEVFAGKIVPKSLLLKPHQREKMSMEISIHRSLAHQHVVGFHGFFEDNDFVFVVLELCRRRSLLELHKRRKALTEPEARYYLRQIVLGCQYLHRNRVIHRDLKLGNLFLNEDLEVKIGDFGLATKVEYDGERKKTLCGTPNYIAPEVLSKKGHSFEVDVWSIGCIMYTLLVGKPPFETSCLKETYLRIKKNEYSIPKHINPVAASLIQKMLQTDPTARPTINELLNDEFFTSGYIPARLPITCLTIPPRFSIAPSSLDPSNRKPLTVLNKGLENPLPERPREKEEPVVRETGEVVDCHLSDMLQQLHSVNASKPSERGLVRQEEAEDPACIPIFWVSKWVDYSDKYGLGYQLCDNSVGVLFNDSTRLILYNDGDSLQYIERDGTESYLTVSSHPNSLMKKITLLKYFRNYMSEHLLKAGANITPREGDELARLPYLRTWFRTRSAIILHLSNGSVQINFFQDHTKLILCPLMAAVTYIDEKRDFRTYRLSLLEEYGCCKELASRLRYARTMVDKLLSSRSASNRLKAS
# VDR inh: vitamin D3 receptor (human) inhibition | Potency, µM, most hits filed as inhibitors | hit rate 0.93% among 400,000 | VDR-SRC2-3 peptide fluorescence polarization, 2 h
#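 Fluorescence polarization assay measuring small-molecule disruption of VDR binding to the coregulator peptide SRC2-3. Compounds were pin-transferred (23 nl) into the reagent mix and incubated 2 h at room temperature before reading.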
# Numbers stand for hits; - = inactive; ? = inconclusive; . = not tested or not shown; ! = not confirmed by another sample; [ ] = dose if it differs, or a comment. Compounds with a hit are over-represented: about 18% of the library has one in this group of screens. Calls come from the whole dose curve; as a rule, active = well fitted curve in the direction sought with a large enough effect; inconclusive = small, poorly fitted or top-dose-only effect, or another doubt; inactive = no such curve, though single readings can be large; an effect the other way counts as inactive or inconclusive.
SMILES,DT40 TDP1 no CPT,TDP1 cell CPT,GCN5L2 inh,TDP1 block,PLK1 PBD block,VDR inh
O=C(c1cc2ccccc2o1)N(Cc1nnc(-c2ccccc2Cl)o1)C1CC1,?,-,-,-[0.505 µM],-,-
O=C(CCNC(=O)c1ccccc1Cl)Nc1nnc(C2CC2)s1,-,-,-,-,-,-
Cc1ccccc1Cn1c(=O)n(-c2ccc(Cl)cc2)c(=O)c2c3c(sc21)CCCC3,-,-,-,-,.,-
Cc1cc(C)cc(C(=O)NCCCN2CCOCC2)c1,-,-,-,.,-,-
O=C(Cc1ccc(N2CCNC2=O)cc1)N1CCCC(Nc2ccc(F)c(F)c2)C1 (stereo not given),3.66µM,2.31µM,-,-,-,-
COc1cccc(C=C2SC(=S)NC2=O)c1,-,?,.,.,-,-
O=C(c1ccco1)N1CCN(Cc2nc3cc(Cl)ccc3c(=O)[nH]2)CC1,-,-,-,-,-,-
Cc1sc2ncnc(NCc3ccccc3)c2c1C,14.6µM,13µM,-,-,-,-
CC(=O)n1cc(N(C(=O)CCl)c2ccc([N+](=O)[O-])cc2)c2ccccc21,2.6µM,2.3µM,-,-,-,22µM
CCC(C)c1ccc(NC(=O)c2c([N+](=O)[O-])cnn2CC)cc1 (stereo not given),?,?,-,.,-,-
COc1ccc(C(=O)/C=C/c2ccc(OC3CSC3)cc2)cc1OC,18µM,?,-,-,-,?
CCOc1ccccc1NC(=O)C1CCCN(c2ncnc3onc(-c4ccc(F)cc4)c23)C1 (stereo not given),23µM,21µM,-,-,.,-
COc1ccc(Cl)cc1C(=O)NNC(=S)NC(=O)c1cc(-c2ccccc2)nc2ccccc12,?,?,-,-,-,-
COC(=O)c1ccc(-n2nnc(-c3nc(-c4ccc5c(c4)OCO5)no3)c2C)cc1,-,-,-,-,.,-
CCCCCc1ccc2cc(C#N)ccc2n1,-,-,.,.,-,.
O=C(CSc1ccc2nnc(-c3ccccn3)n2n1)Nc1ccc(F)cc1F,?,-,-,-,-,-
COc1cccc(Oc2cnc(N)nc2-c2ccc(OC)cc2O)c1,2.3µM,2.9µM,-,-,-,-
Cc1ccc(-c2ccc(/C=C/C(=O)c3ccccc3)o2)cc1,23µM,?,-,-,-,-
COc1ccc(C(=O)Nc2cc(-c3ccccc3)nn2-c2ccccc2F)cc1,?,23µM,-,.,-,-
O=C1NN(c2ccc(Cl)c(Cl)c2)C(=O)/C1=C/c1ccc(-c2ccccc2C(=O)O)o1,-,-,?,.,19µM,45µM
CSc1nc(N(C)NC(=O)c2ccccc2)c2ccccc2n1,0.52µM,0.58µM,-,-,-,-
CCOC(=O)C1=C[C@@H](CC)N(S(=O)(=O)c2ccccc2)[C@H]1c1ccccc1,18µM,?,.,.,-,.
O=C1C2C(c3ccccc3)C=CC(c3ccccc3)C2C(=O)N1c1ccccn1 (stereo not given),?,-,-,-,-,-
CCN(c1ccccc1)S(=O)(=O)c1cccc(C(=O)NCC(c2ccc(OC)cc2)N2CCCCC2)c1 (stereo not given),8.2µM,18µM,.,.,-,.
O=C(CN1Cc2ccccc2OC(c2ccsc2)C1)N1CCN(Cc2ccc3c(c2)OCO3)CC1 (stereo not given),23µM,-[9.04 µM],.,.,.,.
COc1cc2[nH]c(Cl)c([N+](=O)[O-])c2cc1OC,21µM,21µM,-,.,-,?
CCOc1ccccc1CNCCNC(=O)c1nonc1N,26µM!,?,-,-,-,-
CC(=O)c1ccc(NC(=O)CCc2c(C)nn(-c3ccc4nnc(C)n4n3)c2C)cc1,-,-,-,-,.,-
